Experimental findings from publication PMC8384837, “Expanding the binding specificity for RNA recognition by a PUF domain” are described below.

PUM1 PUF domain R3-EWG, sequence (Q14671 828-1176 C935E/R936W/Q939G): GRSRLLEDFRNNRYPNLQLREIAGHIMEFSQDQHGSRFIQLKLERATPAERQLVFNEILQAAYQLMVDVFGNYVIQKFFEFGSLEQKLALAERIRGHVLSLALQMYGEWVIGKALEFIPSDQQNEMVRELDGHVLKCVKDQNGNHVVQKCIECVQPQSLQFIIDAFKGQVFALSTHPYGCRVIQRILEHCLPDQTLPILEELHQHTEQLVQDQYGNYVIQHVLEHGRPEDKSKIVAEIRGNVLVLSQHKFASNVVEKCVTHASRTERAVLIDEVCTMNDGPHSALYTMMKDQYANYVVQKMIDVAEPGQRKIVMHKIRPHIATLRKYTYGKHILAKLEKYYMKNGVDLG
PUM1 PUF domain R4-SPS, sequence (Q14671 828-1176 N971S/H972P/Q975S): as the sequence (Q14671 828-1176 C935E/R936W/Q939G) above, with E108C, W109R, G112Q, N144S, H145P, Q148S counted along it

One assay concerns the target PUM1 PUF domain R3-EWG (Homo sapiens, UniProt Q14671 828-1176, C935E;R936W;Q939G). In words: yeast three-hybrid, YBZ-1, SC-Leu-His + 0.5 mM 3-AT, 4 days. As to conditions: tags: N-Gal4 AD-HA kept; label: inside an RPR1-promoter hybrid RNA with tandem MS2 sites; ssRNA. A digest of the protocol:
(§1)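 The interaction score is the logarithmic change in variant frequency from input to selection. It uses log2, with a pseudocount of 1 for absent variants, and frequencies came from PCR-amplified, Illumina-sequenced repeat regions. The libraries were Pumilio-1 PUF domains randomized at the three base-contacting residues per repeat, co-expressed with matching RNA elements in strain YBZ-1 (LexA–MS2 coat fusion, HIS3 reporter). Plating lasted four days on SC-Leu (input) or SC-Leu-His + 0.5 mM 3-AT (selection).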
Take “GGCUAGAACUAGUGGAUCCCCCGGCGCCCGGCGGCUCGAGCCCGGGUAAGUGUAAUUAGUCUGCAUGCCGCCGGGCGCCAUGCCUGCAGGUCGACUCUAGAAAACAUG”: the binding signal is 3.95 log2 enrichment (interaction score).

Consider “GGCUAGAACUAGUGGAUCCCCCGGCGCCCGGCGGCUCGAGCCCGGGUAAGUGUAAAUAGUCUGCAUGCCGCCGGGCGCCAUGCCUGCAGGUCGACUCUAGAAAACAUG”, for which the binding signal is 3.61 log2 enrichment (interaction score).

“GGCUAGAACUAGUGGAUCCCCCGGCGCCCGGCGGCUCGAGCCCGGGUAAGUGUAAGUAGUCUGCAUGCCGCCGGGCGCCAUGCCUGCAGGUCGACUCUAGAAAACAUG”: the binding signal is 4.81 log2 enrichment (interaction score).

Another assay concerns the target PUM1 PUF domain R4-SPS (Homo sapiens, UniProt Q14671 828-1176, N971S;H972P;Q975S). The description is as above. As to conditions: tags: N-Gal4 AD-HA kept; label: inside an RPR1-promoter hybrid RNA with tandem MS2 sites; ssRNA. A digest of the protocol:
as §1
In the case of “GGCUAGAACUAGUGGAUCCCCCGGCGCCCGGCGGCUCGAGCCCGGGUAAGUGUAUAUAGUCUGCAUGCCGCCGGGCGCCAUGCCUGCAGGUCGACUCUAGAAAACAUG”, the binding signal was 2.82 log2 enrichment (interaction score).

Turning to “GGCUAGAACUAGUGGAUCCCCCGGCGCCCGGCGGCUCGAGCCCGGGUAAGUGUACAUAGUCUGCAUGCCGCCGGGCGCCAUGCCUGCAGGUCGACUCUAGAAAACAUG”, the binding signal was 1.66 log2 enrichment (interaction score).

In the case of “GGCUAGAACUAGUGGAUCCCCCGGCGCCCGGCGGCUCGAGCCCGGGUAAGUGUAAAUAGUCUGCAUGCCGCCGGGCGCCAUGCCUGCAGGUCGACUCUAGAAAACAUG”, the binding signal was 3.74 log2 enrichment (interaction score).

For the next assay, the target named is PUM1 PUF domain R5-KYY (Homo sapiens, UniProt Q14671 828-1176, C1007K;R1008Y;Q1011Y). The assay is described as above. The conditions noted are these: tags: N-Gal4 AD-HA kept; label: inside an RPR1-promoter hybrid RNA with tandem MS2 sites; ssRNA. A digest of the protocol: as §1
PUM1 PUF domain R5-KYY, sequence (Q14671 828-1176 C1007K/R1008Y/Q1011Y): as the sequence (Q14671 828-1176 C935E/R936W/Q939G) above, with E108C, W109R, G112Q, C180K, R181Y, Q184Y counted along it
Regarding “GGCUAGAACUAGUGGAUCCCCCGGCGCCCGGCGGCUCGAGCCCGGGUAAGUGUUAAUAGUCUGCAUGCCGCCGGGCGCCAUGCCUGCAGGUCGACUCUAGAAAACAUG”, the binding signal is 2.56 log2 enrichment (interaction score).

In the case of “GGCUAGAACUAGUGGAUCCCCCGGCGCCCGGCGGCUCGAGCCCGGGUAAGUGUCAAUAGUCUGCAUGCCGCCGGGCGCCAUGCCUGCAGGUCGACUCUAGAAAACAUG”, the binding signal was 3.07 log2 enrichment (interaction score).

In the case of “GGCUAGAACUAGUGGAUCCCCCGGCGCCCGGCGGCUCGAGCCCGGGUAAGUGUAAAUAGUCUGCAUGCCGCCGGGCGCCAUGCCUGCAGGUCGACUCUAGAAAACAUG”, the binding signal is 1.63 log2 enrichment (interaction score).
